Reference: the supplement of paper PMC13380429

System: Vero E6 infected with SARS-CoV-2
Assay: inhibition of SARS-CoV-2 cytopathic effect; higher = more antiviral protection, active = above 15
Conditions: 48 h

Row | SMILES | inhibition of SARS-CoV-2 cytopathic effect (1 nM) | inhibition of SARS-CoV-2 cytopathic effect (8.33 nM) | inhibition of SARS-CoV-2 cytopathic effect (100 nM) | inhibition of SARS-CoV-2 cytopathic effect (833.33 nM) | inhibition of SARS-CoV-2 cytopathic effect (10000 nM)
1 | O=C(NCC1CCCCN1)c1cc(OCC(F)(F)F)ccc1OCC(F)(F)F (stereo not given) [flecainide] | -1.39% (inactive) | 1.45% (inactive) | -0.28% (inactive) | 3.98% (inactive) | -3.89% (inactive)
2 | Cc1onc(-c2ccccc2)c1-c1ccc(S(N)(=O)=O)cc1 [valdecoxib] | 0.48% (inactive) | -0.66% (inactive) | -0.48% (inactive) | 3.3% (inactive) | 0.55% (inactive)
3 | Clc1ccc(C(Cn2ccnc2)OCc2csc3c(Cl)cccc23)c(Cl)c1 (stereo not given) [sertaconazole] | 0.24% (inactive) | 1.06% (inactive) | -0.32% (inactive) | 1.68% (inactive) | -2.97% (inactive)
4 | COc1cc(C)[nH]c(=O)c1CNC(=O)c1c(C)n([C@H](C)C2CCOCC2)c2ccccc12 | -1.12% (inactive) | -1.57% (inactive) | 0.4% (inactive) | -4.34% (inactive) | -4.06% (inactive)
5 | Oc1ccc(-c2nc(-c3ccc(F)cc3)c(-c3ccncc3)[nH]2)cc1 | 0.33% (inactive) | 1.64% (inactive) | -1.29% (inactive) | 2.83% (inactive) | 8.91% (inactive)
6 | O=C(O)c1ccc2c(c1)nc(Nc1cccc(Cl)c1)c1ccncc12 | -2.63% (inactive) | 0.18% (inactive) | -2.24% (inactive) | 0.52% (inactive) | -1.33% (inactive)
7 | Nc1ncnc2c1c(COc1cccc(Cl)c1)nn2C1CCOCC1 | -1.11% (inactive) | -0.68% (inactive) | -0.3% (inactive) | -1.57% (inactive) | -0.4% (inactive)
8 | CNC(=O)c1cccc2cc(Oc3ccnc4cc(OCC5(N)CC5)c(OC)cc34)ccc12 [lucitanib] | 0.14% (inactive) | 2.44% (inactive) | 1.47% (inactive) | 2.09% (inactive) | 2.58% (inactive)
9 | CCN(CC)C(=O)Nc1ccc(OCC(O)CNC(C)(C)C)c(C(C)=O)c1 (stereo not given) [celiprolol] | -3.29% (inactive) | 0.91% (inactive) | -0.73% (inactive) | -0.15% (inactive) | -0.87% (inactive)
10 | CNC(=C[N+](=O)[O-])NCCSCc1ccc(CN(C)C)o1 [ranitidine] | 2.45% (inactive) | 2.26% (inactive) | 2.56% (inactive) | 0.8% (inactive) | 1.08% (inactive)
11 | CCCCCN(CCCOC)C(=O)[C@@H](CCC(=O)O)NC(=O)c1ccc(Cl)c(Cl)c1 [dexloxiglumide] | -5.32% (inactive) | -1.73% (inactive) | 2.58% (inactive) | -1.51% (inactive) | 2.38% (inactive)
12 | CCCCCCCCCCCCCCCCCCCCCCO [docosanol] | -8.94% (inactive) | -7.8% (inactive) | -10.4% (inactive) | -7.91% (inactive) | -4.03% (inactive)
13 | OCCCCO [1,4-butanediol] | -4.4% (inactive) | -1.22% (inactive) | -1.14% (inactive) | 0.26% (inactive) | -1.17% (inactive)
14 | CC(C)(C)C(=O)/C(=N/c1ccc(Cl)cc1)NNc1ccc(Cl)cc1 | 1.8% (inactive) | -0.69% (inactive) | 1.03% (inactive) | 0.66% (inactive) | -7% (inactive)
15 | COc1cc(F)c(C(C)C)cc1-c1ccc(C(F)(F)F)cc1CN1C(=O)O[C@H](c2cc(C(F)(F)F)cc(C(F)(F)F)c2)[C@@H]1C [anacetrapib] | 0.72% (inactive) | 0.48% (inactive) | -1.02% (inactive) | -2.52% (inactive) | 2.39% (inactive)
16 | c1ccc(-c2ccc(C(c3ccccc3)n3ccnc3)cc2)cc1 (stereo not given) [bifonazole] | 3.05% (inactive) | 3.28% (inactive) | 4.39% (inactive) | -11.6% (inactive) | 15.4% (active)
17 | Fc1ccc(C(OCCN2CCN(C/C=C/c3ccccc3)CC2)c2ccc(F)cc2)cc1 | 1.02% (inactive) | 1.01% (inactive) | 3.35% (inactive) | 1.4% (inactive) | 0.32% (inactive)
18 | CC(C)(C)NCC(O)c1cc(Br)no1 (stereo not given) [broxaterol] | -1.51% (inactive) | -0.09% (inactive) | -1.23% (inactive) | -0.44% (inactive) | -2.74% (inactive)
19 | CO[C@@H]1[C@@H](OC(N)=O)[C@@H](O)[C@H](Oc2ccc3c(O)c(NC(=O)c4ccc(O)c(CC=C(C)C)c4)c(=O)oc3c2C)OC1(C)C [novobiocin] | -2.55% (inactive) | -2.69% (inactive) | 2.34% (inactive) | 0.52% (inactive) | 0.14% (inactive)
